# Test results: the supplement of paper PMC13380429
# Values without a mark were called inactive.
# Tested on: Vero E6 infected with SARS-CoV-2
# Test: inhibition of SARS-CoV-2 cytopathic effect; higher = more antiviral protection, active = above 15
# Conditions: 48 h
Structure (SMILES),inhibition of SARS-CoV-2 cytopathic effect (1 nM),inhibition of SARS-CoV-2 cytopathic effect (8.33 nM),inhibition of SARS-CoV-2 cytopathic effect (100 nM),inhibition of SARS-CoV-2 cytopathic effect (833.33 nM),inhibition of SARS-CoV-2 cytopathic effect (10000 nM)
CNC(=O)CN1CCC(Oc2cc3c(Nc4cccc(Cl)c4F)ncnc3cc2OC)CC1,-0.01%,0.66%,-6.91%,-7.8%,-13.6%
"Cc1cc(C)cc(C(=O)O[C@H]2C[C@H]3CC[C@@H](C2)N3C)c1 [tropanyl-3,5-dimethylbenzoate]",-1.37%,1.19%,2.71%,-1.34%,1%
CCC(C)(CN(C)C)OC(=O)c1ccccc1 (stereo not given) [amyleine],-1.14%,0.02%,-0.24%,-8.42%,-0.23%
C[N+](C)(CCOc1ccccc1)Cc1ccccc1 [bephenium-hydroxynaphthoate],2.11%,0.87%,0.58%,0.22%,-0.72%
Cc1nc2ccc(-n3ncc(C(=O)c4cc5ccccc5[nH]4)c3N)cc2[nH]1,-2.45%,-1.11%,0.12%,2.07%,-0.86%
C[C@H](NC(=O)CNC(=O)c1cccc(Cl)c1)c1ccccc1,-3.1%,0.31%,-4.2%,-1.91%,0.27%
On1ncc(C2CCNCC2)c1-c1cccc(-c2ccccc2)c1,0.6%,1.61%,1.14%,0.48%,-2.39%
CS(=O)(=O)Oc1ccc2c(NC(N)=O)c(C(=O)c3ccc(Cl)cc3Cl)oc2c1 [lirimilast],-4.96%,-9.08%,-8.83%,-12.5%,-5.64%
COc1cccc(-c2ccc([C@@H](Oc3cc(-c4ccc(C[C@H](N)C(=O)O)cc4)nc(N)n3)C(F)(F)F)cc2)c1,-4.34%,-0.04%,1.61%,0.52%,-1.29%
CCCCC(=O)OCC(=O)[C@]1(O)Cc2c(O)c3c(c(O)c2[C@@H](O[C@H]2C[C@H](NC(=O)C(F)(F)F)[C@H](O)[C@H](C)O2)C1)C(=O)c1c(OC)cccc1C3=O [valrubicin],-0.61%,0.16%,-0.18%,0.06%,-1.25%
Nc1ccc(C(=O)Nc2cccc(-c3nc(N4CCOCC4)c4oc5ncccc5c4n3)c2)cn1,-0.93%,-2.3%,-2.43%,0%,20.4% (active)
Cc1ccc(N(CC2=NCCN2)c2cccc(O)c2)cc1 [phentolamine],-1.41%,0.07%,-0.25%,1.86%,-4.23%
CCOC(=O)Nc1ccc(NCc2ccc(F)cc2)cc1N [Retigabine],-1.92%,1.16%,-1.6%,-2.18%,1.01%
O=C(O)c1cc(O)c2c(c1)[C@H]([C@H]1c3cc(C(=O)O)cc(O)c3C(=O)c3c(O[C@@H]4O[C@H](CO)[C@@H](O)[C@H](O)[C@H]4O)cccc31)c1cccc(O[C@@H]3O[C@H](CO)[C@@H](O)[C@H](O)[C@H]3O)c1C2=O [sennoside-A],-3.2%,0%,0.82%,0.38%,-2.08%
COc1cc(NC(=O)Nc2cccc(CNC(=O)O[C@H]3CCOC3)c2)ccc1-c1cnco1 [merimepodib],0.31%,0.11%,-0.15%,2.5%,8.45%
Cc1cc(C)c(N)c(C#Cc2cccc(F)c2)n1,1.69%,-1.37%,0.6%,3.1%,1.98%
C[C@H](NC(=O)[C@@H](O)c1cc(F)cc(F)c1)C(=O)N[C@@H]1C(=O)N(C)c2ccccc2-c2ccccc21,-3.7%,-4.79%,-8.67%,-14%,-7.15%
Nc1nc(N)c(N=O)c(OCC2CCCCC2)n1,-3.27%,3.73%,1.88%,5.81%,18.5% (active)
O=C(O)CCCC[C@@H]1SC[C@@H]2NC(=O)N[C@@H]21 [biotin],1.38%,1.22%,-1.51%,0.93%,1.95%
COC1(C2=NCCN2)COc2ccccc2O1 (stereo not given),0.37%,1.98%,-0.68%,1.5%,1.58%

Structure (SMILES),inhibition of SARS-CoV-2 cytopathic effect (1 nM),inhibition of SARS-CoV-2 cytopathic effect (8.33 nM),inhibition of SARS-CoV-2 cytopathic effect (100 nM),inhibition of SARS-CoV-2 cytopathic effect (833.33 nM),inhibition of SARS-CoV-2 cytopathic effect (10000 nM)
NC(=O)CN1Cc2ccccc2OC1=O [caroxazone],1.09%,-3.02%,-3.19%,-4.05%,-0.94%
Nc1n[n+]([O-])c2ccccc2[n+]1[O-] [tirapazamine],-0.88%,0.77%,2.11%,0.37%,2.74%
O=c1nc2ccccc2c2n1CC(CN1CCN(c3ccccc3)CC1)N2 (stereo not given),3.05%,5.11%,2.83%,4.08%,5.46%
C[n+]1c2cc(N)ccc2cc2ccc(N)cc21 [acriflavinium],-3.77%,-2.4%,-2.84%,-0.42%,-5.69%
Cc1cc(C(=O)O)sc1C(N)C(=O)O (stereo not given),0.31%,-0.48%,-1.39%,1.06%,-0.02%
N[C@H]1CCN(O)C1=O,-2.5%,-0.335%,-0.065%,-1.54%,0.17%
CCCNC(=O)NS(=O)(=O)c1ccc(Cl)cc1 [chlorpropamide],0.91%,0.48%,-1.08%,-0.4%,-2.67%
CCN(CC)CCOC(=O)C1(c2ccc([N+](=O)[O-])cc2)CCCC1 [nitrocaramiphen],-3.06%,1.17%,1.69%,-0.19%,-0.92%
Cc1[nH]c(/C=C2\C(=O)Nc3ccc(S(=O)(=O)N(C)c4cccc(Cl)c4)cc32)c(C)c1C(=O)N1CCN(C)CC1,2.2%,0.76%,-0.49%,0.96%,-1.88%
CNC[C@@H]1CC[C@@H](N)[C@@H](O[C@H]2[C@H](O)[C@@H](O[C@H]3OC[C@](C)(O)[C@H](NC)[C@H]3O)[C@H](N)C[C@@H]2N)O1 [micronomicin],0.04%,1.42%,0.72%,3.66%,-0.03%
CCNCCCNCCCCNCCCNCC,-0.97%,1.01%,3.25%,3.4%,11.4%
Cc1c(Cl)c(C)[n+]([O-])c(Cl)c1-c1noc(-c2cc(O)c(O)c([N+](=O)[O-])c2)n1 [opicapone],2.55%,1.95%,0.21%,0.43%,-1.39%
CN1CC2c3ccccc3Oc3ccc(Cl)cc3C2C1 (stereo not given) [asenapine],1.23%,-0.6%,1.72%,-0.01%,6.35%
CNC(=O)c1ccc2c(c1)CCO[C@H]2CCN1CCN(c2ccc(C(N)=O)cc2)CC1,1.05%,-0.55%,1.37%,-1.27%,3.34%
C#CCN(C)[C@H](C)Cc1ccccc1 [selegiline],0.68%,-1.21%,1.02%,0.09%,-0.75%
CC(C)NCCCn1c(Sc2cc3c(cc2I)OCO3)nc2c(N)ncnc21,-3.36%,-0.68%,-0.95%,-7.21%,-3.3%
CC(=O)NO [acetohydroxamic-acid],4.31%,3.09%,-3.04%,2.55%,3.32%
C[N+]1([O-])[C@@H]2CC[C@H]1C[C@@H](OC(=O)C(CO)c1ccccc1)C2 (stereo not given in full) [atropine-oxide],-2.53%,-2.05%,-1.67%,-2.02%,-1.76%
CN1C(=O)c2c(nn(Cc3ccc(-c4cccc(F)n4)cc3)c2Nc2ccccc2)N2C1=N[C@@H]1CCC[C@@H]12,0.59%,1.65%,2.18%,3.15%,0.62%
CNC(=O)c1ccc(N2C(=S)N(c3cnc(C#N)c(C(F)(F)F)c3)C(=O)C23CCC3)cc1F [apalutamide],0.94%,1.02%,1.33%,0.68%,1.02%
